# Experimental data reported in PubChem BioAssay AID2283302 (EPA ToxCast).
# Inconclusive results are not listed. Active and inactive are the calls of the source. Rule for the calls: active = hit-call score of the fitted dose curve at least 0.9, where 1 is the maximum; inconclusive = response in the unintended direction; inactive = score below 0.9.
# Molecular target: rat Gamma-HydroxyButyrate Receptor (GHB), Tspan17 (gene 306771) (UniProt Q4V8E0)
# Test: NVS_GPCR_rGHB: NovaScreen (NVS) G Protein-Coupled Receptor Assay for rat Gamma-HydroxyButyrate Receptor (GHB)
# Experimental: NVS_GPCR_rGHB is a biochemical, single-readout assay that uses extracted gene-proteins from Rat forebrain in a tissue-based cell-free assay. Measurements were taken 1 hour after chemical dosing in a 48-well plate.NVS_GPCR_rGHB is one of one assay component(s) measured or calculated from the NVS_GPCR_rGHB assay. It is designed to make measurements of radioligand binding, a form of binding reporter, as detected with scintillation counting signals by Filter-based radiodetection technology.Data from the assay component NVS_GPCR_rGHB was analyzed into 1 assay endpoint. This assay endpoint, NVS_GPCR_rGHB, was analyzed in the positive analysis fitting direction relative to DMSO as the negative control and baseline of activity. Using a type of binding reporter, loss-of-signal activity can be used to understand changes in the binding as they relate to the gene Tspan17. Furthermore, this assay endpoint can be referred to as a primary readout, because the performed assay has only produced 1 assay endpoint. To generalize the intended target to other relatable targets, this assay endpoint is annotated to the gpcr intended target family, where the subfamily is metabotropic glutamate receptor.
# Binding assays used specific radioligands (tritiated, iodinated) with non-radioactive competitive displacement ligands in agonist or antagonist protocols (as indicated) and various reference compounds and inhibitors to titrate specific binding to receptors and transporters. Most enzyme assays (CYPs, kinases, phosphatases, proteases, HDACs) used recombinant protein and specific substrates (fluorescence mostly, some colorimetric and radioactive) and inhibitors, followed by a biochemical separation of substrate and product. All assays for the biochemical HTS were initially run in duplicate at a single concentration (10 uM for CYP450 assays and 25 uM for all others). Assay-chemical combinations meeting a pre-defined threshold (e.g., 30% inhibition and other criteria defined below) were then run in singleton concentration-response format with maximum concentration of 20 uM for CYPs and 50 uM for all others. Each assay was run with positive and negative controls, and concurrent controls on every plate. The follow-up (secondary) screen tested active chemical-pairs in concentration series, as well as a few additional assays not tested in the primary screen, some selected negative inactives, and several cases re-run in the concentration series for confirmatory purposes.
# Sequence of rat Gamma-HydroxyButyrate Receptor (GHB), Tspan17 (gene 306771) (Q4V8E0 whole entry, looked up): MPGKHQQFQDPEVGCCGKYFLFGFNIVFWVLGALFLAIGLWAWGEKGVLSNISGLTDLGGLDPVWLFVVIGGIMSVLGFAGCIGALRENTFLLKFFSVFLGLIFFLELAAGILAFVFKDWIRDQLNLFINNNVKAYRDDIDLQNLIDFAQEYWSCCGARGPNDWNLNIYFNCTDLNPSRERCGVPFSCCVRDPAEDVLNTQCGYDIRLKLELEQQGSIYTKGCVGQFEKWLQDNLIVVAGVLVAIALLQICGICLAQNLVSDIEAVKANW
Compound,outcome,AC50
CC(C1CC1)C(O)(Cn1cncn1)c1ccc(Cl)cc1 (centres undefined),inactive,–
CCOP(=O)(OCC)Oc1nc(Cl)c(Cl)cc1Cl,inactive,–
N#CSCSC#N,–,19.5 µM (active)
CCOC(=O)CC(SP(=S)(OC)OC)C(=O)OCC (centres undefined),inactive,–
CO[C@@H]1[C@H](OC(=O)NC(=O)CCl)CC[C@]2(CO2)[C@H]1[C@@]1(C)O[C@@H]1CC=C(C)C,inactive,–
CC(C)Oc1cccc(NC(=O)c2ccccc2C(F)(F)F)c1,inactive,–
COP(=S)(OC)Oc1nc(Cl)c(Cl)cc1Cl,inactive,–
Clc1nc(Cl)nc(Nc2ccccc2Cl)n1,–,18.6 µM (active)
Cc1cc(Cl)ccc1OCC(=O)O,–,25 µM (active)
